Measurements from the supplement of paper PMC11732987, “Enantioselective OTUD7B fragment discovery through chemoproteomics screening and high-throughput optimisation” (Communications Chemistry, 2025).

How the values were obtained:
Test in all cases: log2 ratio of Biotin-Ahx-Ub-VS probe labelling (fragment/DMSO); higher = less target engagement (more negative = stronger competition), active = hit call of the paper (q ≤ 0.05, log2 ratio ≤ -1)
Details in all cases: compound concentration: 200 uM; treatment time: 3 h
USP9X = USP9X (UniProt Q93008)
Chain of USP9X (Q93008 whole entry, the tested form may be a part): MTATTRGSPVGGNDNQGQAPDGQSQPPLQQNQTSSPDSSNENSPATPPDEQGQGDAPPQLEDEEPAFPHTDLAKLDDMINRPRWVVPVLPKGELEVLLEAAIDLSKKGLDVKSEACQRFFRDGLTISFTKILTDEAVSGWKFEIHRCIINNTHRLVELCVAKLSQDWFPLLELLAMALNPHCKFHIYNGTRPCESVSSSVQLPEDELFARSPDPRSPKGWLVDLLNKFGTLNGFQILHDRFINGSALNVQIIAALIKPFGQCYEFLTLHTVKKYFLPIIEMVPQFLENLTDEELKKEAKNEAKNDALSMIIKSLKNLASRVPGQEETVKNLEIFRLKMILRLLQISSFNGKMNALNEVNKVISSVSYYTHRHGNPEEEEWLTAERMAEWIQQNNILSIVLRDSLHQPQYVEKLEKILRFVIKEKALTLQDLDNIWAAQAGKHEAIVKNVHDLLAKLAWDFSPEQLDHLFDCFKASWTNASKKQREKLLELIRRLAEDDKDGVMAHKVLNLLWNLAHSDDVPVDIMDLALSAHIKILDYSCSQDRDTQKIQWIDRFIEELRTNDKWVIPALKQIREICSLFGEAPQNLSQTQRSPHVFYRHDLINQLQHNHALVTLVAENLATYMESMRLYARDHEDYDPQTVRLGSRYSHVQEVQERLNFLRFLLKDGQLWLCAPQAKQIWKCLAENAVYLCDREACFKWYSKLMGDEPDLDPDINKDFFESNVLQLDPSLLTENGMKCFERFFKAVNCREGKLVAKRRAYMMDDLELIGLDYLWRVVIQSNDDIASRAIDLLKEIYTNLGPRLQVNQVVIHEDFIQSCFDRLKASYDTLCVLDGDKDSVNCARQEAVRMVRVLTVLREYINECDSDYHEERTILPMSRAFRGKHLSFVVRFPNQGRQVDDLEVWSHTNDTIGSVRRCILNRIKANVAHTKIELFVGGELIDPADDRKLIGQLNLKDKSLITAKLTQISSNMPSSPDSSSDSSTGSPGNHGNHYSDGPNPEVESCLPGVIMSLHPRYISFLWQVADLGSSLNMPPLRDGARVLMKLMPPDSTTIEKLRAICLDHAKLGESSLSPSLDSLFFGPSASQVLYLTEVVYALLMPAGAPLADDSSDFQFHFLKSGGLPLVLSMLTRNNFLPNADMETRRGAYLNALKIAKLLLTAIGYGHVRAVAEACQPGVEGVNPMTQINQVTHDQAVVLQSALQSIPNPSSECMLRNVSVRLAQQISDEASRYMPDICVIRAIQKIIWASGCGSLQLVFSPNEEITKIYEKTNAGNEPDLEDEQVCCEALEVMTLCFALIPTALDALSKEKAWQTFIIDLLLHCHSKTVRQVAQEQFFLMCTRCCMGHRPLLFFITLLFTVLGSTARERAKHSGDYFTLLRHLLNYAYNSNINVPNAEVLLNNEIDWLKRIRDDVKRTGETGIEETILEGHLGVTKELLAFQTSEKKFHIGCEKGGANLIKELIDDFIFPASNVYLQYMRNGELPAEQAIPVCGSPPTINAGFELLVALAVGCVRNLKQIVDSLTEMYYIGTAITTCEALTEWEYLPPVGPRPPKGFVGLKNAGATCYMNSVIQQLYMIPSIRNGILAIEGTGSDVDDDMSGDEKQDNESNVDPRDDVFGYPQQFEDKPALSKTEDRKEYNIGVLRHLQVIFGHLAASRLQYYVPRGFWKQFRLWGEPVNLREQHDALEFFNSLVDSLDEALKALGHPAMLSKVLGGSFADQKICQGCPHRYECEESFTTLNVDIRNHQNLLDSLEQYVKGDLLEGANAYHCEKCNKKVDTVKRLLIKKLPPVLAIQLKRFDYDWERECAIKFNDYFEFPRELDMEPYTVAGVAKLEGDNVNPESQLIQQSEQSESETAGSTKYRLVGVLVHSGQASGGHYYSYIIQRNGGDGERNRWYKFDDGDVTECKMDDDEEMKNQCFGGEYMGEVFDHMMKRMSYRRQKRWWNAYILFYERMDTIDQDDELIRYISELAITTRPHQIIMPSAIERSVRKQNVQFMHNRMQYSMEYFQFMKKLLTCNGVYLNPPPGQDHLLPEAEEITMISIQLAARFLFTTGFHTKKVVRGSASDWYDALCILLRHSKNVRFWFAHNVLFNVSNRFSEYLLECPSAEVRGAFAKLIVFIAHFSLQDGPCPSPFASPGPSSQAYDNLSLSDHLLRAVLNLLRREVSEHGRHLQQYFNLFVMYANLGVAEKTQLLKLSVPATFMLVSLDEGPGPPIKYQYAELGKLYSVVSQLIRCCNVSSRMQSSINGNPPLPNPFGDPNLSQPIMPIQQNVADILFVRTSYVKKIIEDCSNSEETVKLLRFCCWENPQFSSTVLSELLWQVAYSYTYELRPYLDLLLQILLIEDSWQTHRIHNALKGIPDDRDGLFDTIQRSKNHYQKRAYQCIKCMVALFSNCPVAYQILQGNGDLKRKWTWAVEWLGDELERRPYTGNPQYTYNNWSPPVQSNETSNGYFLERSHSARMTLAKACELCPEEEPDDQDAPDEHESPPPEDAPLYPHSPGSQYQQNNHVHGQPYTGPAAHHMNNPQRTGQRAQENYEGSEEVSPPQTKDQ
Summary of the method: (§1)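 Using Biotin-Ahx-Ub-VS at 0.5 µM final for 1 h, DUBs were labelled in HEK293T lysate (495 µg per sample) that had first been treated in triplicate with fragment at 200 µM or vehicle for 3 h. NeutrAvidin enrichment, LysC and trypsin digestion and diaPASEF LC-MS/MS followed. Spectronaut label-free quantities were global-median-normalised. Values are average log2 fragment/vehicle ratios by unpaired t-test, using proteins with ≥2 unique peptides.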

UniProt O00487 = target: UniProt O00487
Chain of UniProt O00487 (O00487 whole entry): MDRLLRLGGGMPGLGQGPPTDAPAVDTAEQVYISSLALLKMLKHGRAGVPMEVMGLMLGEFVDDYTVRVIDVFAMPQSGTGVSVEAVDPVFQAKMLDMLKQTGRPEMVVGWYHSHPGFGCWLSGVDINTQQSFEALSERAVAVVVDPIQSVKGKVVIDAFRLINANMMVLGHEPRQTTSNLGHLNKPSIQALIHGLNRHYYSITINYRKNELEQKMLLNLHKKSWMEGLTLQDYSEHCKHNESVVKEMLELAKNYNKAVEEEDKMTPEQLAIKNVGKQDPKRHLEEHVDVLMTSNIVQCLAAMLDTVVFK
Summary of the method: as §1

UniProt O00507 = target: UniProt O00507
Summary of the method: as §1

UniProt P51784 = target: UniProt P51784
Chain of UniProt P51784 (P51784 whole entry): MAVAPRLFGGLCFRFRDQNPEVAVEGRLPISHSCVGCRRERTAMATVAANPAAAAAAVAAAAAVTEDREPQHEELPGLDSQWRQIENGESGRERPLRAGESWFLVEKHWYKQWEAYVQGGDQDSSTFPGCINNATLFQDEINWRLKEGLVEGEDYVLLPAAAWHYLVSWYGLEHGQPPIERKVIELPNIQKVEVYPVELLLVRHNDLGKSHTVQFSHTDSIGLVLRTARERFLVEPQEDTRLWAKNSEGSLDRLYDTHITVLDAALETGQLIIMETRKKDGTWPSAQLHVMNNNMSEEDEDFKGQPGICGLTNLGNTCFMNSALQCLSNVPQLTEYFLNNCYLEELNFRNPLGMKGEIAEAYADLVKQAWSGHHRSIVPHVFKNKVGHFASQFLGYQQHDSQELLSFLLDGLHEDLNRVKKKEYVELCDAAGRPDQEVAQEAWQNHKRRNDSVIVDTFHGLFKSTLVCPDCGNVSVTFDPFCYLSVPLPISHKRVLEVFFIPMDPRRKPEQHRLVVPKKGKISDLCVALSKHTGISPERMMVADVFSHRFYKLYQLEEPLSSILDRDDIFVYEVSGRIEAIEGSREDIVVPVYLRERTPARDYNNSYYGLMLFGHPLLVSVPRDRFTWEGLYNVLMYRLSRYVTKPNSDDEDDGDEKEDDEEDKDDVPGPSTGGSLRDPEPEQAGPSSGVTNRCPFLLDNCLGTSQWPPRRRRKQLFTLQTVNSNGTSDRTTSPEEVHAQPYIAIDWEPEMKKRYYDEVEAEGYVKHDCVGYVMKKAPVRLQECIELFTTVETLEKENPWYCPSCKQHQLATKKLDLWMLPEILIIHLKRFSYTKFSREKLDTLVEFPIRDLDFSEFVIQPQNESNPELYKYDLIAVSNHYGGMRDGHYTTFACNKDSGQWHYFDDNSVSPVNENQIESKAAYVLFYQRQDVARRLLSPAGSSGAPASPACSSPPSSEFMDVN
Summary of the method: as §1

UniProt Q5T2D3 = target: T1, UniProt Q5T2D3
T1 sequence (whole entry): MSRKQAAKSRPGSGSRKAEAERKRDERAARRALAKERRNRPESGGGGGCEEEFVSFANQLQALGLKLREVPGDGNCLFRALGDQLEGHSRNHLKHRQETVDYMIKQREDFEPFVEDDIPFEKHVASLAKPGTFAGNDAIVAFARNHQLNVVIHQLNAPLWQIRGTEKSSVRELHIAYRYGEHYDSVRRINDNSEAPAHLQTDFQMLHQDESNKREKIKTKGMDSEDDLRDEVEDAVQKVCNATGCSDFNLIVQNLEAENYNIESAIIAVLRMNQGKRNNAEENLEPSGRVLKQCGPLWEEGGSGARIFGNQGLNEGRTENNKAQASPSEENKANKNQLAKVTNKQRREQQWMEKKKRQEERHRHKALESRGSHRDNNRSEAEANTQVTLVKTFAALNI
Summary of the method: as §1

UniProt Q8TE49 = target: T2, UniProt Q8TE49
T2 sequence (whole entry): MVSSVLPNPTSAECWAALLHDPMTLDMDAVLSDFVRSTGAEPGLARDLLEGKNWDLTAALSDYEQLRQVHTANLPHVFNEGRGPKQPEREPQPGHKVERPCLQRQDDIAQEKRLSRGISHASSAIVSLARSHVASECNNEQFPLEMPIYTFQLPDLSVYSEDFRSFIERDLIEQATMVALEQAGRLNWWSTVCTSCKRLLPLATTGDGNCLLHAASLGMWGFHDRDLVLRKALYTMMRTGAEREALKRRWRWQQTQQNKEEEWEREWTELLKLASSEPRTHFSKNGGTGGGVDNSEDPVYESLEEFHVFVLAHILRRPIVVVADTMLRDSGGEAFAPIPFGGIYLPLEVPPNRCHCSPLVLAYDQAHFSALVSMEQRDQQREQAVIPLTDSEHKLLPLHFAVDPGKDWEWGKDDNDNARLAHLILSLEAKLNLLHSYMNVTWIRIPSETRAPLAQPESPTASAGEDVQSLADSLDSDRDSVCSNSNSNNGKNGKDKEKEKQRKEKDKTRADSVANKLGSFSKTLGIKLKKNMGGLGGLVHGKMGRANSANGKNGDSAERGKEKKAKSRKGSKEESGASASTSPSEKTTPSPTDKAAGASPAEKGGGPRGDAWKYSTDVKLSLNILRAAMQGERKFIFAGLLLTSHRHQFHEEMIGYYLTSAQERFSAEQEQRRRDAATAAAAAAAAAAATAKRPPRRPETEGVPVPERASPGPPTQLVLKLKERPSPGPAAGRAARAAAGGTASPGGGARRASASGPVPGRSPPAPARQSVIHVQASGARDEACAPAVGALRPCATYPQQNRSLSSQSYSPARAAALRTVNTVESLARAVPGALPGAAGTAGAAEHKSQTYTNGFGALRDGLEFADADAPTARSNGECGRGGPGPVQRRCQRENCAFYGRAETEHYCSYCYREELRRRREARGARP
Summary of the method: as §1

UniProt Q9P2H5 = target: T3, UniProt Q9P2H5
T3 sequence (whole entry): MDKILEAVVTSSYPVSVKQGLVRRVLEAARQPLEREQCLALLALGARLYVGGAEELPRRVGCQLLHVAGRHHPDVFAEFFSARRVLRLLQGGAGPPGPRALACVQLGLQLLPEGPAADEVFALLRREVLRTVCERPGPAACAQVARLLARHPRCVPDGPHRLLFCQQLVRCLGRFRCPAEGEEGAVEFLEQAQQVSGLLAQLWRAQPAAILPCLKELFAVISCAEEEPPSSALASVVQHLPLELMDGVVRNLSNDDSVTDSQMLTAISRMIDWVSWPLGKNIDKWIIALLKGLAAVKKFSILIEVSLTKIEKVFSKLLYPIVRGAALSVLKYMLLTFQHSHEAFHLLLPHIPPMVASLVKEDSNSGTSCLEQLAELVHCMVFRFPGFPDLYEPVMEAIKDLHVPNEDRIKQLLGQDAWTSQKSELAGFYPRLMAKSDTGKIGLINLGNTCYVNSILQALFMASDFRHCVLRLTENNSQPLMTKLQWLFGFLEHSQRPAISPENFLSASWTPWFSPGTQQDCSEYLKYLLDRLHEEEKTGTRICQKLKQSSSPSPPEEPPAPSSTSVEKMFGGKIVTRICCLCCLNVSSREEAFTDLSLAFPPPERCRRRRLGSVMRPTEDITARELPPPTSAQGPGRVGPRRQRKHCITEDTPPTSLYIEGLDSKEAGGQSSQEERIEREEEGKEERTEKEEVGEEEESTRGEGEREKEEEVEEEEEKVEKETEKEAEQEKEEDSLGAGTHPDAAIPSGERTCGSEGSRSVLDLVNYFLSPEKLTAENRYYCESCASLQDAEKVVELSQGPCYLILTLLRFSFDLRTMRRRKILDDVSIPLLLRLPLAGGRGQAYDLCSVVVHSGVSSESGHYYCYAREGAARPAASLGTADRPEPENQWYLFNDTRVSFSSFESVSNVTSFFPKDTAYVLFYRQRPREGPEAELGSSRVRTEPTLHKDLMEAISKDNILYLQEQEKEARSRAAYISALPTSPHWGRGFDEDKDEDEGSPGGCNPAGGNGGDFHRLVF
Summary of the method: as §1

UniProt Q9UGI0 = target: T4, UniProt Q9UGI0
T4 sequence (whole entry): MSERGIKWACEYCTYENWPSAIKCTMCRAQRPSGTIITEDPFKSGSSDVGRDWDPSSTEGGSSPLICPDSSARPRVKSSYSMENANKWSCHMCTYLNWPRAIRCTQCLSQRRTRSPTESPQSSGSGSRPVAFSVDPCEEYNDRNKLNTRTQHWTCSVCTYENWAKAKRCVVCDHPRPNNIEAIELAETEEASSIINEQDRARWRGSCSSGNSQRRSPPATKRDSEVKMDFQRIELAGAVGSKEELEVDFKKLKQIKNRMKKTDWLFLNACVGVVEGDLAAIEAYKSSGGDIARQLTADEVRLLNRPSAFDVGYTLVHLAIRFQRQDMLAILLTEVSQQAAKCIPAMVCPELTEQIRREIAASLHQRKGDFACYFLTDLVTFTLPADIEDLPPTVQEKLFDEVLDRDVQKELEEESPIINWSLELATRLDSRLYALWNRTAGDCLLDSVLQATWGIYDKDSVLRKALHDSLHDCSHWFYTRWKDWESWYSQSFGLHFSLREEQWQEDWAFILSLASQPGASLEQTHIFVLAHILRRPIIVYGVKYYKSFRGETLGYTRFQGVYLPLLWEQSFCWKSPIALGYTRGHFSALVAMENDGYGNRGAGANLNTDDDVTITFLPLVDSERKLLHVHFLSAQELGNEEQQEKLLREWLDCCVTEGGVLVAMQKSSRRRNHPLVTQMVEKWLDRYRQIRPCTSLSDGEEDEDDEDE
Summary of the method: as §1

YOD1 = target: T5, YOD1 (UniProt Q5VVQ6)
T5 sequence (whole entry): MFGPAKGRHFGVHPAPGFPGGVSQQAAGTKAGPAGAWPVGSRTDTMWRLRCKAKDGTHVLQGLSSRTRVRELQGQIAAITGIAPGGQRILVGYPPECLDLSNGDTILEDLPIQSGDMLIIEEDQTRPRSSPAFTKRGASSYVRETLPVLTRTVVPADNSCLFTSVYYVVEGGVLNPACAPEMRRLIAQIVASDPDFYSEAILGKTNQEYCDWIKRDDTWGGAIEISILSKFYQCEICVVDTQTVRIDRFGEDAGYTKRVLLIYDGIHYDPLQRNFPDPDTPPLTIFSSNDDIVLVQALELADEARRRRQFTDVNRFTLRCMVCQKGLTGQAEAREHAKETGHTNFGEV
Summary of the method: as §1

Measured: log2 ratio of Biotin-Ahx-Ub-VS probe labelling

Cc1noc(N2CCN(C(=O)CCl)CC2)n1.Cl
inactive: USP9X -0.318 | UniProt O00487 0.0199 | UniProt O00507 0.416 | UniProt P51784 0.139 | UniProt Q5T2D3 -0.466 | UniProt Q8TE49 -0.674 | UniProt Q9P2H5 -0.642 | UniProt Q9UGI0 -0.369 | YOD1 0.313
